The text below walks through data of PubChem BioAssay AID488807 (Broad Institute, 2010).

Potency and affinity values are given separately. Records with an inconclusive call do not appear. Entries that show only a call come without a potency. Calls of active or inactive are those of the source. No rule for the calls is given here.

A short description of this assay: growth inhibition of resistant C. albicans, dose response, CaCi-8, fluconazole, Alamar Blue, dry powder (AID 488807). Particulars: C. albicans CaCi-8 + fluconazole, 48 h; series mostly up to 26 µM.
Consider `COc1ccc(OC)c2c(C)cc(N3CCN(C(=O)c4ccc(Cl)cc4)CC3)nc12`, for which the result was inactive.

For the compound `O=C(Cn1nc(-c2ccccc2)c2ccccc21)N1CCc2ccccc2C1`, the outcome was inactive.

On to `CCOC(=O)c1nn(Cc2ccc(Cl)cc2)c2ccccc12`, for which the result was inactive.

Consider `O=C(Cn1nc(-c2ccccc2)c2cc(Cl)ccc21)N1CCOCC1`, for which the outcome was inactive.

On to `O=S(=O)(c1ccc(Cl)cc1)N1CCN(c2ccnc3cc(Cl)ccc23)CC1`, for which the result was inactive.

Take `O=C(Cn1c2ccccc2c2nc3n(c(=O)c21)CCS3)NCCc1ccc(Cl)cc1`: the outcome was inactive.

`O=C(Cn1nc(-c2ccccc2)c2ccccc21)NCc1ccc(Cl)cc1`: the result was inactive.

On to `COc1ccc2c(c1)c1nc3n(c(=O)c1n2CC(=O)N1CCC(C)CC1)CCS3`, for which the activity change, negative = inhibition was 13% [at 2.6 µM] (inactive).

`CCOC(=O)c1c2ccccc2nn1Cc1ccc(Cl)cc1`: the result was inactive.

With `O=C(Cn1c2ccccc2c2nc3n(c(=O)c21)CCCS3)c1ccc(F)cc1`, the outcome was inactive.

Take `Cc1nn(S(C)(=O)=O)c2ccccc12`: the outcome was inactive.

Regarding `CCCNC(=O)Cn1nc(-c2ccccc2)c2cc(Cl)ccc21`, the outcome was inactive.

Consider `c1ccc(-c2n[nH]c3ccccc23)cc1`, for which the outcome was inactive.

With `O=C(c1ccc(Cl)cc1)N1CCN(c2cc(C(F)(F)F)nc3ccccc23)CC1`, the outcome was inactive.

Regarding `COc1ccc2c(c1)c1nc3n(c(=O)c1n2CC(=O)N1CCC(Cc2ccccc2)CC1)CCS3`, the outcome was inactive.

For `O=C(O)c1nn(Cc2ccc(Cl)cc2)c2ccccc12`, the result was inactive.

Turning to `O=C(Cn1nc(C(=O)N2CCCCC2)c2ccccc21)N1CCOCC1`, the outcome was inactive.

On to `CCCNC(=O)Cn1nc(-c2ccccc2)c2ccccc21`, for which the result was inactive.

Turning to `COC(=O)Cn1nc(C)c2ccccc21`, the result was inactive.
